A selection: hits, their analogues and other compounds. The true share with any hit is near 4.5%.
ssDAF12 agonist: S. stercoralis DAF-12 activation, primary screen. AID 652126. HEK293 ssDAF-12/GRIP1 lit1-tk-luc reporter, luminescence; % of 3 µM dafachronic acid response. 1% of 370,000 active. activation, % at 6.8 µM;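 active = activation above the mean over all tested compounds plus 3 SD, cut at about 0.9% in these data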;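 also: 0% = DMSO-only wells and 100% = 3 µM delta7-dafachronic acid wells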
DAX1 inh-1: inhibitors of DAX1 repression of SF-1 activated StAR promoter. HEK293T StAR-luciferase reporter, SF-1/DAX-1 repression relief. inhibition, % at 6.8 µM. 1.1% of 370,000 active. AID 652010;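 active = inhibition above the mean over all tested compounds plus 3 SD, cut at about 3.6% in these data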;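 also: 0% = DAX-1 cells with DMSO and 100% = cells lacking DAX-1 with DMSO; higher inhibition means more luminescence from relief of DAX-1 repression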
FXN GAA850 act: frataxin GAA850 promoter activation | 0.56% of 360,000 active | AID 540364 | HEK293 lucGAA850 FXN promoter luciferase reporter, 24 h; percent of 10 µM SAHA response | activation, % at 6 µM;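 active = activation above the average of all compounds screened plus 3 SD, cutoff fixed separately per campaign, cut at about 7.5% in these data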;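 also: 0% = DMSO wells and 100% = 10 µM SAHA wells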
DAX1 inh-2: NR0B1 (DAX1) inhibition; P51843; inhibition, % at 6.75 µM; 0.99% of 340,000 active; HEK293 Gal4-DAX1 luciferase reporter, luminescence; AID 504766;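 active = inhibition above the mean over all tested compounds plus 3 SD, cut at about 4.2% in these data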;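 also: 0% = DAX1-transfected cells with DMSO and 100% = empty-vector control cells with DMSO; inhibition shows as a rise in luminescence from relieved DAX1 repression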
Target sequence (P51843 207-470 limits assumed): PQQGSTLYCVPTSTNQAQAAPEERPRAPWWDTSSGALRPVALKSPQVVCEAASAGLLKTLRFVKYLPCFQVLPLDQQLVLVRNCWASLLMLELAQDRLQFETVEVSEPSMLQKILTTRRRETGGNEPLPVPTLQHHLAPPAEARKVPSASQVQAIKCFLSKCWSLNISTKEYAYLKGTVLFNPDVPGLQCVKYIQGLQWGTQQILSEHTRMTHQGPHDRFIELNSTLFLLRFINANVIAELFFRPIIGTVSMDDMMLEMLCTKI
hcDAF12 agonist: activates DAF-12 receptor from parasite H. contortus. HEK293 hcDAF-12 lit1-tk-luc reporter, luminescence; 0% DMSO, 100% Δ7-dafachronic acid. activation, % at 6.8 µM. 1.4% of 370,000 active. AID 652067;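 active = activation above the mean of all tested compounds plus 3 SD, cut at about 5.5% in these data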;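 also: 100% = response to 3 µM Δ7-dafachronic acid high control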
hgDAF-12 ag: hgDAF-12 agonism, primary luciferase screen | HEK293 GAL4-hgDAF12 UAS-luciferase reporter, agonist luminescence; normalized to butyrate control | activation, % at 6.8 µM | 1.8% of 370,000 active | AID 687014;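 active = activation above a cutoff set at the mean of all screened compounds plus 3 SD, cut at about 10% in these data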;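 also: 0% = DMSO wells and 100% = sodium butyrate wells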
* hit, by the source's call.

What do the screens show for `Cn1ccc(NC(=O)c2ccc(Cl)cc2Cl)n1`?
ssDAF12 agonist: -1; DAX1 inh-1: 3.9*; FXN GAA850 act: 2; DAX1 inh-2: 1; hcDAF12 agonist: -1; hgDAF-12 ag: 7

Results for CC(C)c1cc(C(=O)N/N=C/c2c[nH]c3ccccc23)n[nH]1 ?
ssDAF12 agonist: -1; DAX1 inh-1: 0; FXN GAA850 act: 1; DAX1 inh-2: 4.7*; hcDAF12 agonist: 2; hgDAF-12 ag: 2

Results for C/C(=N\NC(=O)c1cccc2ccccc12)c1ccccn1 ?
ssDAF12 agonist: -1; DAX1 inh-1: -1; FXN GAA850 act: 5; DAX1 inh-2: -1; hcDAF12 agonist: -2; hgDAF-12 ag: 0

What do the screens show for `O=C(Nc1ccccc1)[C@@H]1[C@@H]2C(=O)N(c3ccc(F)cc3)C(=O)[C@@H]2[C@H]2C=CC=NN21`?
ssDAF12 agonist: 0; DAX1 inh-1: 0; FXN GAA850 act: 1; DAX1 inh-2: 2; hcDAF12 agonist: 2; hgDAF-12 ag: 1

Results for CCOc1ccc(NC(=S)NC(=O)c2ccco2)cc1 ?
ssDAF12 agonist: -1; DAX1 inh-1: 1; FXN GAA850 act: 3; DAX1 inh-2: 2; hcDAF12 agonist: 3; hgDAF-12 ag: 6

Results for CCOC(=O)[C@@]12CCCC=C1N(CCc1ccc(Cl)cc1)C(=O)[C@H]2CC(=O)NCc1cccc2ccccc12 ?
ssDAF12 agonist: -1; DAX1 inh-1: 0; hcDAF12 agonist: -1; hgDAF-12 ag: -2

What do the screens show for `CCN(CCn1cccn1)C(=O)c1cc(COc2ccc(F)c(F)c2)on1`?
ssDAF12 agonist: -1; DAX1 inh-1: 0; FXN GAA850 act: 4; DAX1 inh-2: 1; hcDAF12 agonist: 1; hgDAF-12 ag: 3

What do the screens show for `NC(=O)Nc1cccc2ccccc12`?
ssDAF12 agonist: 1.7*; DAX1 inh-1: 1; FXN GAA850 act: 1; DAX1 inh-2: 1; hcDAF12 agonist: 3; hgDAF-12 ag: -1

Results for C[C@H]1[C@@H](NC(=O)Cc2ccsc2)CC[C@@]23CCCN2C(=O)CCC[C@@H]13 ?
ssDAF12 agonist: 2.6*; hcDAF12 agonist: 2; hgDAF-12 ag: 0

Results for S=C(Nc1ccccc1)Nc1nc2ccccc2n1CCOc1ccc(Br)cc1 ?
ssDAF12 agonist: -1; DAX1 inh-1: 0; FXN GAA850 act: 0; DAX1 inh-2: 1; hcDAF12 agonist: -1; hgDAF-12 ag: -2

How did Cc1ccc2nc(-c3ccc4c(c3)OCCO4)cn2c1 do in these assays?
ssDAF12 agonist: -2; DAX1 inh-1: -3; FXN GAA850 act: -11; DAX1 inh-2: -10; hcDAF12 agonist: -5; hgDAF-12 ag: -12

How did O=C(OCC#CCSc1nnc(-c2cccc3ccccc23)o1)c1ccc(C(F)(F)F)cc1 do in these assays?
ssDAF12 agonist: -1; hcDAF12 agonist: -2; hgDAF-12 ag: -3

What do the screens show for `NC(Cc1ccc2nsnc2c1)C(=O)O` (stereo not drawn)?
ssDAF12 agonist: 2.9*; DAX1 inh-1: 0; FXN GAA850 act: 1; DAX1 inh-2: 2; hcDAF12 agonist: -1; hgDAF-12 ag: -1

Results for Cc1ccc2c(c1)N(CCCC(=O)N(C)Cc1ccc(F)cc1)C(=O)CO2 ?
ssDAF12 agonist: -2; DAX1 inh-1: -1; hcDAF12 agonist: -3; hgDAF-12 ag: 0

Results for Cc1ccc(N=CC=C2OC(C)(C)C(C)(C)O2)cc1 ?
ssDAF12 agonist: -2; DAX1 inh-1: 0; FXN GAA850 act: 0; DAX1 inh-2: -1; hcDAF12 agonist: 5.7*; hgDAF-12 ag: 4

How did COC(=O)[C@H](CC(C)C)N1Cc2nnn(Cc3ccc(C)cc3)c2-c2cc(F)ccc2S1(=O)=O do in these assays?
ssDAF12 agonist: -1; DAX1 inh-1: 0; hcDAF12 agonist: -1; hgDAF-12 ag: -2

Results for COc1ccc(C(=O)Nc2ccc3[nH]ccc3c2)cc1 ?
ssDAF12 agonist: 2.5*; DAX1 inh-1: 3; FXN GAA850 act: 1; DAX1 inh-2: -7; hcDAF12 agonist: 9.5*; hgDAF-12 ag: 16*

What do the screens show for `COc1ccccc1N1CCN(/N=C\c2ccccc2)CC1`?
ssDAF12 agonist: -1; DAX1 inh-1: 1; FXN GAA850 act: 2; DAX1 inh-2: 5.1*; hcDAF12 agonist: 3; hgDAF-12 ag: 5

What do the screens show for `O=C(CSc1nnc(NC(=O)c2ccccc2F)s1)Nc1ccccc1F`?
ssDAF12 agonist: -2; DAX1 inh-1: 3; FXN GAA850 act: 3; DAX1 inh-2: 2; hcDAF12 agonist: 2; hgDAF-12 ag: 13*

Results for Clc1cccc(Cc2c(-c3cccc(Cl)c3)nc3c4ccccc4ccn23)c1 ?
ssDAF12 agonist: 1.1*; DAX1 inh-1: 1; hcDAF12 agonist: 4; hgDAF-12 ag: 3

Results for COc1ccc2c(C)cc3n[nH]c(=S)n3c2c1 ?
ssDAF12 agonist: -2; DAX1 inh-1: 0; FXN GAA850 act: 1; DAX1 inh-2: 2; hcDAF12 agonist: 0; hgDAF-12 ag: 3

Results for O=c1cc(-c2cccs2)oc2ccc(Cl)cc12 ?
ssDAF12 agonist: 0; DAX1 inh-1: 1; FXN GAA850 act: 3; DAX1 inh-2: 5.3*; hcDAF12 agonist: 5; hgDAF-12 ag: 10

Results for Cc1ccc(-n2nc(C)c3c(C(=O)OCC(=O)N(C)C4CCS(=O)(=O)C4)cc(-c4ccccc4)nc32)cc1 (stereo not drawn) ?
ssDAF12 agonist: -1; DAX1 inh-1: 0; FXN GAA850 act: 0; DAX1 inh-2: 0; hcDAF12 agonist: 6.2*; hgDAF-12 ag: -3

Results for O=C(OCc1cccc(F)c1)c1ccc2c(=O)n3c(nc2c1)CCC3 ?
ssDAF12 agonist: -1; DAX1 inh-1: 0; FXN GAA850 act: 1; DAX1 inh-2: 4.5*; hcDAF12 agonist: -2; hgDAF-12 ag: 2

What do the screens show for `O=C(COc1ccccc1Cl)Nc1cc(Cl)ccc1O`?
ssDAF12 agonist: 1.6*; DAX1 inh-1: 1; FXN GAA850 act: 3; DAX1 inh-2: 4.9*; hcDAF12 agonist: 5.7*; hgDAF-12 ag: 6

What do the screens show for `O=C(NN=C1CCCC1)c1ccn[nH]1`?
ssDAF12 agonist: 1; DAX1 inh-1: 2; FXN GAA850 act: 3; DAX1 inh-2: 2; hcDAF12 agonist: 1; hgDAF-12 ag: 12*

What do the screens show for `C[C@@H]1CN([C@@H](C)CO)C(=O)c2cc(-c3cccnc3)cnc2O[C@H]1CN(C)C(=O)c1cccc(F)c1`?
ssDAF12 agonist: 0; DAX1 inh-1: 0; FXN GAA850 act: -1; DAX1 inh-2: 6.5*; hcDAF12 agonist: 0; hgDAF-12 ag: 0

Results for O=C(CN1C(=O)C2CC=CCC2C1=O)Nc1ccccc1N1CCCC1 (stereo not drawn) ?
ssDAF12 agonist: -1; DAX1 inh-1: -1; FXN GAA850 act: -1; DAX1 inh-2: 0; hcDAF12 agonist: 0; hgDAF-12 ag: 4

Screening results: PubChem BioAssay, The Scripps Research Institute Molecular Screening Center
